Experimental findings from PubChem BioAssay are described below.

The source made the active and inactive calls. Unless noted, how the calls were made is not given here.

Test [1] concerns Wnt5a (protein binding on small-molecule microarray). Briefly: Wnt5a binders on small-molecule microarray, primary screen, biophysical, 635/667 nm fluorescence (AID 1142).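 Further: fluorescence read at 667 nm with signal to noise per printed feature.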 The note with it: 635 nm fluorescence, higher = more signal.
Test [2] can be described thus: cell viability in Huh7 cells, primary screen, cytotoxicity control for HCV replication inhibitor project, CellTiter-Glo luminescence, basal, 48 h (AID 1143).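 Further: Huh7 hepatoma cells carrying a hepatitis C replication reporter with no stimulus; test concentration not given here.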 The conditions noted are these: Huh7 HCV replicon, higher = more signal, called active from +8 up or from −8 down.
The nature of test [3]: P. aeruginosa biofilm formation inhibitors, primary screen, PAO1 strain, BacTiter-Glo luminescence, LB-PBS (AID 1144). The note with it: 12 h, higher = more signal.
A short description of test [4]: CREB reporter modulators without forskolin, primary screen, cell-based, PC12, CRE-LacZ reporter, unstimulated (AID 1145). The note with it: no forskolin, luminescence, 4.5 h, higher = more signal, called active from +8 up or from −8 down.
A short description of test [5]: CREB reporter modulators under forskolin, primary screen, cell-based, PC12, CRE-LacZ reporter, forskolin-stimulated (AID 1146).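 Further: PC12 cells with 6xCRE LacZ reporter stimulated by forskolin 10 µM; beta-galactosidase reporter signal reflecting CREB driven transcription.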 The note with it: luminescence, 4.5 h, higher = more signal, called active from +8 up or from −8 down.
Test [6] concerns the target Streptavidin (Streptomyces avidinii) (UniProt P22629). Kind of test: streptavidin binders on small-molecule microarray, primary screen, artefact control for SMM compound annotation, biophysical, 635/667 nm fluorescence (AID 1147).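 Further: signal reflects streptavidin binding to arrayed compounds as a control protein.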 The note with it: streptavidin binding, higher = more signal.
Test [7] is described as follows: small-molecule binders of probe aInhba, primary screen, biochemical, small-molecule microarray, 635/667 nm fluorescence (AID 1148).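 Further: score merges 667nm spot fluorescence with signal-to-noise for antibody binding to printed compounds.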 The conditions noted are these: higher = more signal.
Test [8] addresses Torsin-1A (Homo sapiens) (UniProt O14656). Briefly: torsin A binders from cell lysate, primary screen, small-molecule microarray, wild-type, 635/667 nm (AID 1149). The note with it: COS7 hTOR1A-WT lysate, 635 nm fluorescence, higher = more signal.
For test [9] the target is unchanged. Briefly: small-molecule binders of mutant TOR1A in lysate, primary screen, cell lysate, small-molecule microarray, COS7 lysate, 635/667 nm fluorescence (AID 1150).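 Further: score pools 667 nm emission and signal to noise measuring lysate protein binding.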 The note with it: COS7 hTOR1A mutant lysate, 635 nm fluorescence, higher = more signal.
For test [10], the system named is Sonic hedgehog protein (Shh). Briefly: small-molecule binders of Shh protein, primary screen, biochemical, small-molecule microarray, 635/667 nm fluorescence (AID 1151).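 Further: Shh protein binding to compounds spotted on small-molecule microarray slides; score combines spot fluorescence intensity with signal-to-noise across triplicate slides.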 The note with it: small-molecule microarray binding, 635 nm fluorescence; higher = more signal.
Test [11] in a line: E. coli DRC41 culture turbidity changes, primary screen, E. coli filamentation inducer project, strain DRC41, OD650, 48 h (AID 1152).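 Further: E. coli MC1000 strain DRC41 lacking acrAB efflux pump and sulA.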 The conditions noted are these: E. coli DRC41 (acrAB sulA), higher = more signal, called active from +8 up or from −8 down.
A short description of test [12]: small-molecule binders of probe aLefty1, primary screen, biochemical, small-molecule microarray, 635/667 nm fluorescence (AID 1153).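 Further: score merges spot fluorescence with signal-to-noise ratio from the scanned slide images.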 The conditions noted are these: higher = more signal.
The nature of test [13]: PSAC antagonists in infected red cells, primary screen, cell-based, P. falciparum Indochina, OD700, 1 h (AID 1154). The note with it: P. falciparum Indochina infected RBC osmotic lysis, higher = more signal, called active from +8 up or from −8 down.
Test [14] can be described thus: PSAC antagonists in infected red cells, primary screen, cell-based, P. falciparum Indochina, OD700, 2 h (AID 1155).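 Further: lysis reports solute entry through the parasite surface anion channel PSAC; channel blockers reduce lysis of infected cells.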 The note with it: P. falciparum Indochina infected erythrocytes, osmotic lysis OD700; higher = more signal, called active from +8 up or from −8 down.
Test [15] can be described thus: osmotic lysis modulators in infected erythrocytes, primary screen, PSAC antagonist project, cell-based, P. falciparum Indochina, OD700, 3 h (AID 1156). The conditions noted are these: higher = more signal, called active from +8 up or from −8 down.
Test [16] can be described thus: PSAC antagonists in infected red cells, primary screen, cell-based, P. falciparum Indochina, OD700, 18 h (AID 1157). The note with it: P. falciparum Indochina infected erythrocytes, osmotic lysis OD700, 18 h; higher = more signal, called active from +8 up or from −8 down.
The nature of test [17]: modulators of S6 phosphorylation in cells, primary screen, cell-based, A549, cytoblot, luminescence, serum-stimulated (AID 1158).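 Further: serum-stimulated A549 lung adenocarcinoma cells; signal is phosphorylated S6 detected by cytoblot immunostaining with HRP secondary.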 The conditions noted are these: A549 phospho-S6 cytoblot, 5 h, higher = more signal.
Test [18] concerns the target NADPH oxidase 2 (Homo sapiens) (UniProt P04839). Briefly: NOX2-dependent H2O2 signal modulators, primary screen, NOX inhibitor project, cell-based, HEK293-NOX2, PMA-stimulated, Amplex Red fluorescence (AID 1159). Further: test concentration not given here. The note with it: 45 min, higher = more signal, called active from +8 up or from −8 down.
Test [19] concerns the target NADPH oxidase 4 (Homo sapiens) (UniProt Q9NPH5). Briefly: NOX4-dependent H2O2 signal modulators, primary screen, NOX inhibitor project, cell-based, HEK293-NOX4, tetracycline-induced, Amplex Red fluorescence (AID 1160). The note with it: 45 min, higher = more signal, called active from +8 up or from −8 down.
Test [20] has as its target NADPH oxidase 5 (Homo sapiens) (UniProt Q96PH1). Briefly: NOX5-dependent H2O2 signal modulators, primary screen, NOX inhibitor project, cell-based, HEK293-NOX5, Amplex Red fluorescence (AID 1161). The note with it: HEK293-NOX5, ionomycin, 45 min, higher = more signal.

Sequence of Torsin-1A (Homo sapiens) (O14656 whole entry, looked up): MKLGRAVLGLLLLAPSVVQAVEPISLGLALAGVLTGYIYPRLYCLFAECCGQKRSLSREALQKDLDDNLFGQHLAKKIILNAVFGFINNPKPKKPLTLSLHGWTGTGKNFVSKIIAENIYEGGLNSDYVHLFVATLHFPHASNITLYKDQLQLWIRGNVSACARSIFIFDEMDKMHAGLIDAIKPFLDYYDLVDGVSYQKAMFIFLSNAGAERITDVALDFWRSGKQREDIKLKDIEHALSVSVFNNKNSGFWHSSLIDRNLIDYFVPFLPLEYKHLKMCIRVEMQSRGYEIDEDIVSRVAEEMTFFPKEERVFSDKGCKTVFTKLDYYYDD
Sequence of Streptavidin (Streptomyces avidinii) (P22629 whole entry, looked up): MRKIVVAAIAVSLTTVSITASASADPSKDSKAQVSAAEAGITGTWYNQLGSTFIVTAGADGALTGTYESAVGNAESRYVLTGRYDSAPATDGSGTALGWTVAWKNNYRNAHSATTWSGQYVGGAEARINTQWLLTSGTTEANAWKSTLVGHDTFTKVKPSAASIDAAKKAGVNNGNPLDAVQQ
Sequence of NADPH oxidase 2 (Homo sapiens) (P04839 whole entry, looked up): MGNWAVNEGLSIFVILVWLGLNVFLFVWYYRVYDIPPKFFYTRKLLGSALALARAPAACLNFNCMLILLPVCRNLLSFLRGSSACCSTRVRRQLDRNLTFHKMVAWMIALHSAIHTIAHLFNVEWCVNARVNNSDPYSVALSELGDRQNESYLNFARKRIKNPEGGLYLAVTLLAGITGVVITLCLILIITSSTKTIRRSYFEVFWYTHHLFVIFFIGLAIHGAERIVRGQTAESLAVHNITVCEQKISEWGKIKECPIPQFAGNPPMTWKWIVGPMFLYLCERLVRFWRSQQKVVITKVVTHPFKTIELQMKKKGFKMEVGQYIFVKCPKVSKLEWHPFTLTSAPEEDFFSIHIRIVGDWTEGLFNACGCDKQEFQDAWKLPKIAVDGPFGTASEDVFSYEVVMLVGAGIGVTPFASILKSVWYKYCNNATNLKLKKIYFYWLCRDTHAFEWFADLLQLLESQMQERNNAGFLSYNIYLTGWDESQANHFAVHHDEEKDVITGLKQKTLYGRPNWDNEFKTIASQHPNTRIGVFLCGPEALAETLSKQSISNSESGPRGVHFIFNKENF
Sequence of NADPH oxidase 5 (Homo sapiens) (Q96PH1 whole entry, looked up): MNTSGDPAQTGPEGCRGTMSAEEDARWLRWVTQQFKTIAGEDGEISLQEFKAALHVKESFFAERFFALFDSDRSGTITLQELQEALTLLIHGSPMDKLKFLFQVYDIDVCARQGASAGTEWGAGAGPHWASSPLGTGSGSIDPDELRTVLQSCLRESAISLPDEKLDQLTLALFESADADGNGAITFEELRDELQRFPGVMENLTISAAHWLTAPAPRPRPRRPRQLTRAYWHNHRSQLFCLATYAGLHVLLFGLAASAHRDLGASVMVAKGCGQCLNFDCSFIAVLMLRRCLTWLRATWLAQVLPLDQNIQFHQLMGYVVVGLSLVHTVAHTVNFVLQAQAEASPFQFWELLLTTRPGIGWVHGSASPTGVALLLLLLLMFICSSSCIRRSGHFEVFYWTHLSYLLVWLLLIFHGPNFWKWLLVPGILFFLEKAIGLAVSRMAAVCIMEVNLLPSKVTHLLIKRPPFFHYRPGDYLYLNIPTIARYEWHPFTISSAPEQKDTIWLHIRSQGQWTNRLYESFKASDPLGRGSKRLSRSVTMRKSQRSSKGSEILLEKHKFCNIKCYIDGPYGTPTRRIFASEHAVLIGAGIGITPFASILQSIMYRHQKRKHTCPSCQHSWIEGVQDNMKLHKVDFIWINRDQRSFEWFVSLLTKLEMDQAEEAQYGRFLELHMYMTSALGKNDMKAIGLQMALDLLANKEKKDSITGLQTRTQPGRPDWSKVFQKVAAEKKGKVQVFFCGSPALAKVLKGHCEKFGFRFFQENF
Sequence of NADPH oxidase 4 (Homo sapiens) (Q9NPH5 whole entry, looked up): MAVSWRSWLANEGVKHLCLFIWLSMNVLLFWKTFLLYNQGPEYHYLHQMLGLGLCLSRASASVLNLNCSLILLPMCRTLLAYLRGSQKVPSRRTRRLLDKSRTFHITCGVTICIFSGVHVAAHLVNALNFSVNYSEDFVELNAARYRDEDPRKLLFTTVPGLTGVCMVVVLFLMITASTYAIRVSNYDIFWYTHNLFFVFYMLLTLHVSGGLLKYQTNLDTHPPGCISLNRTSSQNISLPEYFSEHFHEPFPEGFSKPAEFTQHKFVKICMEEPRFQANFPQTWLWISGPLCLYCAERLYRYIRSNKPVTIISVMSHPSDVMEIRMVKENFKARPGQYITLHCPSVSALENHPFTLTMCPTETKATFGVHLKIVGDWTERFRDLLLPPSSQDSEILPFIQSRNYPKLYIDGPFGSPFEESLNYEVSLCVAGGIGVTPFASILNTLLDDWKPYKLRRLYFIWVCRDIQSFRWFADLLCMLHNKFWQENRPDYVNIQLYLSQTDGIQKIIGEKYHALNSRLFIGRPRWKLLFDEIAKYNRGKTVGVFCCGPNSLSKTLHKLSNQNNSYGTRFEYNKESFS

As for `CN1C(=O)C2C(C1=O)C1C=C(CCCO)C2C(C2CC2)N1C` (stereo not given), the composite z-score was 0.0748 in test [1]; -0.45 in test [6]; 0.0543 in [7]; -0.427 with Torsin-1A (Homo sapiens) [8]; -0.454 with Torsin-1A (Homo sapiens) [9]; -0.685 in test [10]. This molecule had a composite z-score in [12] of -0.0683. The z-score in [2] was -2.56 (inactive); in test [3], 0.189 (inactive); in [4], 0.0295 (inactive); in test [5], -0.984 (inactive); in test [11], 0.667 (inactive); in test [13], -0.452 (inactive). Also, the z-score in test [14] was -0.72 (inactive); in test [15], 0.139 (inactive); in [16], -1.17 (inactive); in test [17], 1.82; in [18], -0.0367 (inactive); in test [19] it was -0.274 (inactive). Besides, the z-score in [20] turned out to be 0.53.

`C=CCNC(=O)[C@H]1[C@@H]2C(=O)O[C@@H](c3ccccc3)[C@@H](c3ccccc3)N2[C@@H](c2ccc(OCCO)cc2)[C@]12C(=O)Nc1ccc(C#Cc3ccc(OC)cc3)cc12`: the composite z-score came out at 0.4 in [1]; 0.918 in [6]; 0.165 in [7]; 0.44 in the test with Torsin-1A (Homo sapiens) [8]; 0.471 with Torsin-1A (Homo sapiens) [9]; 0.974 in [10]. Moreover, the composite z-score in test [12] was -0.248. For the same molecule, the z-score was -3.41 (inactive) in test [2]; -0.832 (inactive) in test [3]; 0.478 (inactive) in test [4]; 0.237 (inactive) in [5]; -0.0405 (inactive) in [11]; 3.42 (inactive) in test [13]. In addition, the z-score is 2.19 (inactive) in test [14]; 0.866 (inactive) in test [15]; 1.4 (inactive) in test [16]; -0.0157 in test [17]; 0.87 (inactive) in test [18]; 0.34 (inactive) in test [19]. The same molecule came in with a z-score in test [20] of 1.43.

Consider `[N-]=[N+]=Nc1ccccc1C[C@@]1(C(=O)NCC(O)CO)N=C(c2ccc(OCCCO)cc2)O[C@@H]1c1ccccc1N=[N+]=[N-]` (stereo not given in full), for which the composite z-score in [1] is 1.28; in [6], 1.23; in test [7], -0.0504; in the test with Torsin-1A (Homo sapiens) [8] it was 1.53; with Torsin-1A (Homo sapiens) [9], 0.0816; in [10], -0.59. The same molecule had a composite z-score in test [12] of -0.281. For the same molecule, the z-score is -4.99 (inactive) in test [2]; -0.0717 (inactive) in [3]; 0.825 (inactive) in test [4]; -1.42 (inactive) in test [5]; -0.193 (inactive) in [11]; 30.3 (active) in test [13]. Moreover, the z-score in [14] was 29.2 (active); in test [15], 0.0029 (inactive); in [16], 8.12 (active); in [17], 0.191; in test [18], -1.55 (inactive); in [19], 0.776 (inactive). The molecule also returned a z-score in test [20] of 1.85.

Consider `C=CCOC(=O)[C@H]1[C@@H]2C(=O)O[C@@H](c3ccccc3)[C@@H](c3ccccc3)N2[C@@H](c2ccc(OCCOC(=O)[C@H]3C[C@H]4C(=O)NCC(=O)N4[C@H]3c3cccc(OCCO)c3)cc2)[C@]12C(=O)Nc1ccc(I)cc12`, for which the composite z-score in test [1] came to 0.984; in [6], 0.0708; in [7] it was 0.434; with Torsin-1A (Homo sapiens) [8], 0.418; with Torsin-1A (Homo sapiens) [9], 0.83; in test [10], 1.94. Moreover, in test [12], the composite z-score was 1.31. For the same molecule, the z-score in test [2] is -0.469 (inactive); in [3], -0.282 (inactive); in test [4], 0.423 (inactive); in test [5], -0.142 (inactive); in [11] it was 0.0133 (inactive); in test [13], 5.17 (inactive). Besides, the z-score was 2.48 (inactive) in test [14]; 0.939 (inactive) in test [15]; 1.58 (inactive) in [16]; 0.58 in [17]; 1.71 (inactive) in [18]; 0.956 (inactive) in test [19]. The same molecule displayed a z-score in test [20] of 1.4.

With `C=CCC(OC(C)=O)[C@@H]1[C@@H](N(Cc2ccc(-c3ccccc3)cc2)C(=O)Cc2ccc(OC)cc2)c2cc(OCCCO)ccc2N1C(=O)c1ccc2ccccc2c1` (stereo not given in full), the composite z-score in [1] was -0.0966; in [6] it was 1.14; in test [7] it was -0.153; in the test with Torsin-1A (Homo sapiens) [8], -0.137; in the test with Torsin-1A (Homo sapiens) [9], -0.451; in [10] it was 0.234. In test [12], this molecule registered a composite z-score of -0.529. Also, the z-score in test [2] was -1.35 (inactive); in test [3], 0.832 (inactive); in [4], 1.37 (inactive); in test [5], 0.385 (inactive); in test [11] it was -0.894 (inactive); in [13] it was 1.23 (inactive). Moreover, the z-score in [14] is 0.384 (inactive); in [15] it was -0.247 (inactive); in [16] it was 0.41 (inactive); in test [17], -0.111; in test [18], -0.48 (inactive); in [19] it was 0.832 (inactive). The z-score in test [20] worked out at 0.808.

Turning to `O=C(c1ccccc1)N1Cc2ccccc2C[C@@]2(N=C(c3ccc(OCCCO)cc3)O[C@H]2c2ccccc2)C1=O`, the composite z-score in [1] came to 1.27; in [6], 0.491; in test [7] it was 0.0658; with Torsin-1A (Homo sapiens) [8], 0.881; with Torsin-1A (Homo sapiens) [9] it was 1.06; in test [10], 2.19. In test [12], this molecule showed a composite z-score of 0.149. Moreover, the z-score was -4.73 (inactive) in test [2]; -0.191 (inactive) in test [3]; 0.904 (inactive) in test [4]; -1.12 (inactive) in [5]; -0.702 (inactive) in test [11]; 6.6 (inactive) in test [13]. Further, the z-score in [14] was 1.66 (inactive); in [15] it was 2.54 (inactive); in [16], 0.937 (inactive); in test [17], -0.221; in test [18], 1.21 (inactive); in [19], -0.172 (inactive). This molecule had a z-score in test [20] of -0.693.

`COc1ccc([Si](C)(C)[C@H]2[C@H](CC(=O)N3CCC[C@H]3CO)O[C@@]3(C(=O)N(C)c4c(Br)cc(C)cc43)[C@@H]2C)cc1`: the composite z-score in test [1] was found to be 1.55; in test [6], 3.28; in test [7], 0.462; with Torsin-1A (Homo sapiens) [8] it was 2.05; with Torsin-1A (Homo sapiens) [9], 1.5; in test [10], 1.6. In test [12], this molecule had a composite z-score of 1. Besides, the z-score in test [2] is -1.11 (inactive); in test [3] it was -0.518 (inactive); in [4] it was 0.758 (inactive); in [5], 1.09 (inactive); in test [11], -0.437 (inactive); in test [13], 2.11 (inactive). For the same molecule, the z-score in test [14] was 0.179 (inactive); in test [15] it was -0.192 (inactive); in [16] it was 0.62 (inactive); in test [17], 0.488; in test [18], 0.951 (inactive); in test [19], 0.657 (inactive). Moreover, in [20], the z-score worked out at 3.04.

As to `Cc1c(NC(=O)/C(C#N)=C/C=C/c2ccc([N+](=O)[O-])cc2)c(=O)n(-c2ccccc2)n1C`, the composite z-score was 0.388 in [1]; 1.32 in [6]; 0.0301 in test [7]; 0.321 with Torsin-1A (Homo sapiens) [8]; 0.468 with Torsin-1A (Homo sapiens) [9]; 0.569 in test [10]. In test [12], this molecule displayed a composite z-score of 0.277. The z-score in test [2] was -0.997 (inactive); in test [3] it was 1.12 (inactive); in test [4], 0.829 (inactive); in [5] it was 0.732 (inactive); in test [11] it was 0.0351 (inactive); in test [13] it was 2.74 (inactive). The z-score was 0.636 (inactive) in test [14]; 0.206 (inactive) in test [15]; 0.598 (inactive) in test [16]; -0.279 in test [17]; -0.696 (inactive) in test [18]; 0.0994 (inactive) in [19]. For the same molecule, the z-score in [20] is 0.714.
